Rows were chosen to be rich in hits. Some 7.3% of all compounds tested hit in one or more screens of this group.
SMN2 splice up = qHTS Assay for Enhancers of SMN2 Splice Variant Expression; HEK293 SMN2-luciferase splicing reporter, luminescence, 30-36 h; Potency, µM (series often up to 46.1 µM), inactives show at the top dose activity change, positive = activation, most hits filed as activators; 210,000 tested, 2.8% active; also: % of control where 0% means no effect; nearly all actives have a fitted effect of over 55% in size
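qHTS luciferase splicing reporter: luminescence rises when SMN2 exon 7 is included in transfected HEK293 cells. Compound exposure lasted 30-36 h at 37C, with 4.5 mM final sodium butyrate as control, followed by a ONE-Glo read.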
ELG1 genotoxic = qHTS screen for small molecules that induce genotoxicity in human embryonic kidney (HEK293T) cells expressing luciferase-tagged ELG1; HEK293T ELG1-luciferase reporter, luminescence, 16 h; 330,000 tested, 1.3% active; Potency, µM (titrated, usually from 46 µM), for the others: at the top dose activity change, positive = activation, actives largely listed as activators; AID 504466, 2011; also: % of control where 0% means no effect; nearly all actives have a fitted effect of over 60% in size
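Step 1: seed 2,000 HEK293T ELG1-luciferase cells per well. Step 2: add compound or DMSO, incubate 16 hr at 37 °C. Step 3: ONE-Glo, 30 min at room temperature, read luminescence.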
Rab9 prom act = qHTS Assay for Rab9 Promoter Activators; 320,000 tested, 2.8% active; Huh7 Rab9 promoter-luciferase reporter, luminescence, 24 h; Potency, µM (series often up to 9.22 µM), inactives show at the top dose activation, negative = inhibition, usual class: activators; also: % of control where 0% means no effect; nearly all actives have a fitted effect of over 60% in size
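Luminescence read-out: Huh7 cells stably expressing Rab9-luciferase, treated 24 h with compound at 37 °C, then lysed with luciferase reagent for 10 min at ambient before reading.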
FLuc modulator = qHTS profiling assay for firefly luciferase inhibitor/activator using purifed enzyme and Km concentrations of substrates (counterscreen for miR-21 project); Luciferin 4-monooxygenase (Photinus pyralis), P08659; purified FLuc, Km substrates, luminescence inhibition; Potency, µM (top dose mostly 57.5 µM), for the others: at the highest dose activity change, negative = inhibition, usual class: inhibitors; 360,000 tested, 6.9% active; AID 588342, 2011;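 also: plate controls were vehicle for no effect and reference inhibitor for full effect; nearly all actives have a fitted effect of over 55% in size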
Target sequence (P08659 whole entry, looked up): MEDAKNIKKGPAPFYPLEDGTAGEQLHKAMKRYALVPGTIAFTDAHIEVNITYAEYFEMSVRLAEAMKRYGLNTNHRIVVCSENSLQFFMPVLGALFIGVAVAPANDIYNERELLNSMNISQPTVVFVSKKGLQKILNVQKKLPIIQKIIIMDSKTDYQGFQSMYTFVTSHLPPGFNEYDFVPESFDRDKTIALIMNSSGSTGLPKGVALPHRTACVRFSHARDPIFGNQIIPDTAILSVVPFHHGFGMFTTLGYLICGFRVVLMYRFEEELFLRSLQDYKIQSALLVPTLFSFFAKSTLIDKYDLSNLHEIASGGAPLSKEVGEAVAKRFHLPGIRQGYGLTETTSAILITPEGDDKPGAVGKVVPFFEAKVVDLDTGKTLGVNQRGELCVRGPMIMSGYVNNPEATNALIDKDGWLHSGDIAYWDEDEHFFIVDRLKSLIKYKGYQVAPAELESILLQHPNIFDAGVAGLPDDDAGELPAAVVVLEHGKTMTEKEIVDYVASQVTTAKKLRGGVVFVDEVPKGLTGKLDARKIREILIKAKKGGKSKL
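Biochemical qHTS of compounds, final roughly 60 µM downward over six points, against 10 nM purified firefly luciferase using Km concentrations of substrates (10 uM D-luciferin, 10 uM ATP) in Tris acetate pH 7.5 buffer; luminescence output.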
p53 reactivation = qHTS assay for re-activators of p53 using a Luc reporter; H1299 p53-A138V BP100-luciferase reporter, luminescence, 24 h; Potency, µM (highest dose often 92.2 µM), without a hit: top-dose activity change, positive = activation, most hits filed as activators; 320,000 tested, 0.063% active; also: % of control where 0% means no effect; nearly all actives have a fitted effect of over 45% in size
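H1299 (p53-null), stable ts p53-A138V + BP100-Luc; 1000 cells/well, Opti-MEM/10% FBS; cpd 4 pt, 1:5; 24 h, 37 deg C, 5% CO2; detection reagent 10 min RT; luminescence.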
NPC1 promoter act = qHTS Assay for NPC1 Promoter Activators. Huh7 NPC1 promoter luciferase reporter, 24 h. Potency, µM (titrated, usually from 9.22 µM), for the others: at the top dose activation, hits mostly activators. 320,000 tested, 2.4% active; also: % of control where 0% means no effect; nearly all actives have a fitted effect of over 60% in size
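NPC1 promoter–luciferase Huh7 cells; 24 h compound; luminescence.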
Numbers without * were called inactive; ? = inconclusive; . = not tested or not shown; [ ] = dose if it differs, or a comment. Calls follow the shape of the dose curve; as a rule, active = well fitted curve in the direction sought with a large enough effect; inconclusive = small, poorly fitted or top-dose-only effect, or another doubt; inactive = no such curve, though single readings can be large; an effect the other way counts as inactive or inconclusive. Potency is read from the fitted curve at half-maximal effect.

SMILES	SMN2 splice up	ELG1 genotoxic	Rab9 prom act	FLuc modulator	p53 reactivation	NPC1 promoter act
Cc1cc2ncc(-c3cccs3)nc2cc1C	.	?	4µM*	0.34µM*	.	0.89µM*
CCN(CC)c1ccc(NC(=O)c2cc(Cl)ccc2OC)cc1	4%	9%	16%	15µM*	2%	16%
CCNc1ccccc(-c2ccc3ccccc3n2)c1=O	11µM*	?	?	12µM*	?	?
O=C(O)c1ccccc1C(=O)Nc1nc(-c2ccc3ccccc3c2)cs1	.	8%	?	17µM*	?	1%
CC(C)Oc1ccc(CNC(=O)C(C)n2ccc3cc(S(=O)(=O)N4CCCCCC4)ccc32)cc1 (stereo unspecified)	.	.	.	-11%	.	.
Cc1ccsc1/C=C1/SC(N2CCOCC2)=NC1=O	?	20%	24%	21µM*	18%	21%
CC1CCN(C(=O)CSc2ccc(-c3cccc([N+](=O)[O-])c3)nn2)CC1	-19%	-22%	-6%	-9%	9%	-2%
O=C(/C=C/c1ccc(N2CCCCC2)c([N+](=O)[O-])c1)c1ccc(O)cc1	-8%	21µM*	?	4.8µM*	-3%	?
O=C(Nc1ccc(Cl)cc1)Nc1ccccc1C(=O)O	13µM*	?	0.45µM*	0.48µM*	-2%	0.35µM*
CC(C)C[C@@H](CN=[N+]=[N-])N1CCN(C)CCC1=O	.	0%	-6%	0%	5%	1%
CC(C)(C)C(=O)NC(=S)Nc1ccccn1	16%	6%	-2%	-4%	-1%	-1%
COc1ccccc1N1CCN(C(=O)c2ccc(-c3ccccc3)cc2)CC1	.	1%	-3%	24µM*	?	-2%
CSCc1ccc(C(=O)NCCSc2ccc(Br)cc2)cc1	.	?	?	19µM*	?	?
COc1ccc(C(=O)Nc2cc3c(cc2Cl)OCCCO3)cc1	?	?	3.5µM*	9.5µM*	28%	2µM*
COc1cc(/C=C2\CCCc3c2nc2ccccc2c3C(=O)O)cc(OC)c1O	.	2%	4%	?	1%	-1%
O=C1CC(c2ccc(O)c(O)c2)Oc2c1ccc(O)c2O (stereo unspecified)	.	2%	10%	-13%	7%	-2%
Cc1ccccc1-c1nc(CN2CCC(C(=O)NCc3ccc(F)cc3)CC2)c(C)o1	-6%	.	.	-14%	.	.
Cc1ccc(C(=O)COC(=O)c2cnccn2)cc1C	6%	1%	1%	21µM*	-8%	1%
N#CC(C#N)=C1C=CC=CN1/C(=C\c1ccccc1Cl)C(=O)c1ccccc1	-117%	-22%	-28%	?	-20%	-21%
COc1cc(/C=C/c2nc3ccccc3c(=O)[nH]2)cc(OC)c1OC	.	12%	0%[1.84 µM]	?	7%	-5%
Cc1ccsc1C(=O)NNC(=O)C1CC=CCC1C(=O)O (stereo unspecified)	4%	6%	-2%	?	?	-2%
CC1=C(C(=O)OCc2ccc(C)cc2)C(c2ccccc2C(F)(F)F)CC(=O)N1 (stereo unspecified)	1%	.	.	0%	.	.
Nc1nc(SCc2ccccc2[N+](=O)[O-])c2[nH]cnc2n1	-10%[9.22 µM]	.	.	.	.	.
COc1ccc(OC)c(C(=O)COC(=O)c2[nH]c(C)c(C(C)=O)c2C)c1	.	12%	-2%	3%	-2%	0%
C(=Nc1ccc2c(c1)Cc1ccccc1-2)c1ccccn1	8%[9.22 µM]	.	.	.	.	.
